From ChEMBL document CHEMBL4513216, “Probing the Open Global Health Chemical Diversity Library for Multistage-Active Starting Points for Next-Generation Antimalarials” (ACS Infect Dis, 2020) come the findings set out here.

Hit rate of the full screen: of about 68,000 compounds, about 2,700 (4%) showed an effect of 50% or more. Shown is part of a subset that was picked to be rich in strong results.

In this assay the test system is Plasmodium berghei. Kind of assay: Screen against P. berghei liver stage (PbLuc), transformed with Luciferase, at 2uM. It counts as functional, HepG2. To be noted: tested at 2 uM.
Turning to `CC(C)c1ccc(C(N)c2cccs2)cc1` (stereo not drawn), the INHIBITION is -61.99%.

Take `CC(C)c1nc2c(n1C)CCN(CC(=O)Nc1nncs1)C2`: the INHIBITION came to 60.09%. For `COCC(c1cccc(C(F)(F)F)c1)N(C)C(=O)c1cc(C)n[nH]1` (stereo not drawn), the INHIBITION was 51.21%.

In the case of `CCN1C(=O)C(c2ccccc2)CC12CCN(CCO)CC2` (stereo not drawn), the INHIBITION was 21.06%. For the compound `CSc1ccc2c(C)cc(N[C@@H](C)CO)nc2c1`, the INHIBITION is recorded as 71.67%. Regarding `Cc1cncc(C(=O)N2Cc3ccccc3C3(CCN(C)CC3)C2)c1`, the INHIBITION is listed as 5.28%. The value for `Cc1ccc(CN2C[C@H](OCCN(C)C)[C@H]3COC[C@H]32)o1` was 15.36%. On to `O=C(c1ccco1)N1CCC2(CCC(=O)N2Cc2ccccc2)CC1`, for which the INHIBITION is 21.06%. For `CN(c1ccc(CNC(=O)c2c[nH]c(=O)c(Cl)c2)cc1)C1CCCCC1`, the INHIBITION stood at -20.64%. To `Cc1ncsc1CN(Cc1ccccc1)Cc1ccncc1` belongs 61.06%; to `O=S(=O)(Cc1ccccc1CN1CC[C@H](CO)[C@H](O)C1)c1ccccc1`, 48.21%. Consider `CCS(=O)(=O)c1ncc(CN(C)Cc2ccccn2)n1CCOC`, for which the INHIBITION was found to be -40.94%.

As for `Cc1nc(CCCC(=O)Nc2cccc(N3CCNC3=O)c2)cs1`, the INHIBITION was -33.58%. The value for `CCN1CCN(C(=O)C(C)n2cc(Br)cn2)CC1` (stereo not drawn) was 1.77%; that for `COc1cc(C(=O)N(Cc2cnn(C)c2)C(C)C)ccc1OCC(N)=O` was -61.5%. To `CN(CCc1ccncc1)C(=O)c1sccc1OC(F)F` belongs -120.22%; to `CCc1nc(CN2CCCC(NCc3cc(C)no3)C2)no1` (stereo not drawn), -2.1%.

As to `CCc1nc(C2CCCN(C(=O)NC(C)C)C2)no1` (stereo not drawn), the INHIBITION was 9.82%. For the compound `CCN(CC)[C@@H]1CN(S(=O)(=O)c2cn(C)cn2)[C@@H]2CCCO[C@H]12`, the INHIBITION was found to be 20.21%.

Regarding `NC(=O)c1sc2ccccc2c1C1CCN(S(=O)(=O)N2CCOCC2)C1` (stereo not drawn), the INHIBITION came out at -18.15%.

`CCn1c(C2CCN(C(=O)c3ccc4sc(C)nc4c3)CC2)n[nH]c1=O`: the INHIBITION was 26.49%.

Consider `CC(C)(C)n1ncc2c(=O)[nH]c(N3CCN(CCO)CC3)nc21`, for which the INHIBITION is reported as 40.47%. The value for `COCC(=O)NC(C)Cc1cccc(Cl)c1` (stereo not drawn) was -20.82%; that for `CC(C)(CNc1ccc(S(=O)(=O)C(F)F)cc1)N1CCOCC1` was 5.02%; that for `CN1CCN(c2ccccc2CNC(=O)CSC(F)(F)F)CC1` was -14.36%. To `COc1ccc2c(c1)CC(C1CCOCC1)N(C(=O)c1ccn(C)n1)C2` (stereo not drawn) belongs 15.61%; to `Cc1ccc(N2C[C@H]3OCC[C@H]3[C@H](C(=O)NCc3ccco3)C2)nn1`, 65.78%. On to `Cn1ccnc1SCCNC1CCN(c2nc3ccccc3s2)CC1`, for which the INHIBITION is -11.8%. As to `Cn1c(C(F)(F)F)nn(CCNC(=O)CSCc2ccccc2)c1=O`, the INHIBITION is recorded as -30.06%. As to `NC(=O)C1(CCCc2ccncc2)CCCN1` (stereo not drawn), the INHIBITION was determined as 46.98%. The value for `Cn1cccc1C(=O)N1CCCN(CCCc2ccccc2)CC1` was -25.8%; that for `Cc1cccc(CN2CCCC23CCNC3)n1` (stereo not drawn) was 63.89%. As to `COCC1CN(CC2CC2)Cc2nn(CC3CC3)cc21` (stereo not drawn), the INHIBITION stood at 11.34%. The value for `c1cnn(CC2CN(Cc3csc(C4CCCCC4)n3)CCO2)c1` (stereo not drawn) was -43.79%; that for `CCc1n[nH]c(C2CN(CC(=O)NCCc3ccsc3)CCO2)n1` (stereo not drawn) was 12.46%; that for `O=C(CC1CC1)NC[C@]12COC[C@H]1CN(c1ncccn1)C2` was 22.36%. As to `CC(C)COC(C)C(=O)NCCNS(C)(=O)=O` (stereo not drawn), the INHIBITION was 52.74%.

Turning to `COCCN(C(=O)c1nc(-c2ccco2)sc1C)C1CC1`, the INHIBITION is -7.16%. As to `O=C(CC1CCCC1)N1C[C@@H]2C[C@@H]1CN2`, the INHIBITION is 30.4%. The value for `CC(NC(=O)c1cc(-c2cccc(Cl)c2)no1)C(=O)N1CCCC1` (stereo not drawn) was 24.29%. For the compound `Cc1ccc2c(n1)N(CCN(C)C)CCN(C(=O)c1cccs1)C2`, the INHIBITION worked out at -29.61%. As for `CC(C)n1cnnc1CCNCc1cn(CCC(N)=O)c2ccccc12`, the INHIBITION turned out to be -9.3%. Take `COc1cccc(-n2nnc(C(=O)N3CCCC3)c2C)c1`: the INHIBITION amounted to -32.49%.

With `COc1ccc(CNC(=O)C(NC(=O)Cc2ccccc2)C(C)C)cn1` (stereo not drawn), the INHIBITION was -129.64%.

For the compound `CN(c1ccc(F)cc1)S(=O)(=O)c1cc2c(c(C(=O)O)c1)OCCO2`, the INHIBITION is on record as 26.75%. In the case of `O=C(c1cccc(-n2cccn2)c1)N1CCCOC(CN2CCCC2)C1` (stereo not drawn), the INHIBITION is 33.9%. To `CN(C)C(=O)c1cc2c(nc1NCC1CC1)CCNCC2` belongs 43.06%; to `O=C(C1CC1)N1CCN2C[C@H](c3ccccc3)[C@@H](CO)[C@H]2C1`, 7.41%. Consider `CCCc1nnsc1C(=O)NCC1CCN(S(C)(=O)=O)CC1`, for which the INHIBITION turned out to be -4.49%. Turning to `O=C(c1cccnc1)N1CCN(c2ccnc3ccsc23)CC1`, the INHIBITION is given as 4.52%.

In the case of `CC(C)Cc1nc(CCn2cncn2)n(-c2ccc3c(c2)OCCO3)n1`, the INHIBITION came to 61.14%. As for `Cc1ccc(CC(=O)N2CCOCC2c2ncon2)cc1` (stereo not drawn), the INHIBITION is recorded as 54.99%. Consider `CC(=O)c1ccccc1-c1cc(C(=O)O)cc(S(=O)(=O)NC(C)C)c1`, for which the INHIBITION turned out to be 17.48%. As to `COc1ccc(C[C@H]2CN(C(=O)c3ccncc3)CC[C@@H]2OC)cc1`, the INHIBITION is -9.66%.

With `CCC(CNC(=O)CCn1cncn1)N1CCc2ccccc2C1` (stereo not drawn), the INHIBITION was determined as 60%. `c1ccc(COC[C@]23COC[C@H]2CN(c2ncccn2)C3)nc1`: the INHIBITION is -19.09%.

With `CNC(=O)[C@@H]1COC[C@H]2CN(C(=O)c3ccc(OC)cc3)C[C@H]21`, the INHIBITION was found to be 51.36%. As for `CN(Cc1nnc(C2CC2)o1)C1CCCN(c2cccnn2)C1` (stereo not drawn), the INHIBITION is reported as -15.05%.

With `CNC(=O)c1cc2c(nc1N(C)C)CCN(c1ncccn1)CC2`, the INHIBITION is on record as -31.3%.

`COc1cccc(COCC(=O)N2CCCC(c3ccn[nH]3)C2)c1` (stereo not drawn): the INHIBITION is reported as 14.97%.

On to `O=C1CO[C@@H]2CN(S(=O)(=O)c3ccccc3)C[C@H]2N1CC1CC1`, for which the INHIBITION is -30.12%. Regarding `Cc1cc(C2CCCN2CCCc2nc3ccccc3o2)on1` (stereo not drawn), the INHIBITION is given as -27.69%. The value for `CN(C)Cc1nnc2n1CCN(Cc1ccccn1)CC2` was -16.67%.
